According to PubChem BioAssay AID488969 (Vanderbilt High Throughput Screening Facility, 2010):
Whole data set: some 110,000 compounds, median “z-score” near -0.1, cut for the highest 2% near 2. The sample holds the highest values, similar compounds and a random draw of the others, so the mix is not that of the screen. Activity calls are given as the source filed them.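 Rule for the calls: active = z-score in the third read window above 3 or below -3; inactive = the rest.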

target: Metabotropic glutamate receptor 8 (Rattus norvegicus) (UniProt P70579); test: rat mGluR8 modulators via GIRK flux, primary screen, cell-based, thallium flux, HTS (AID 488969); conditions: HEK293 rat mGluR8, GIRK (G protein-gated inwardly rectifying potassium channel) thallium flux, FluoZin2; at 10 µM; stronger effect = higher value; submaximal glutamate (EC20) added with thallium
Sequence (P70579 whole entry, looked up): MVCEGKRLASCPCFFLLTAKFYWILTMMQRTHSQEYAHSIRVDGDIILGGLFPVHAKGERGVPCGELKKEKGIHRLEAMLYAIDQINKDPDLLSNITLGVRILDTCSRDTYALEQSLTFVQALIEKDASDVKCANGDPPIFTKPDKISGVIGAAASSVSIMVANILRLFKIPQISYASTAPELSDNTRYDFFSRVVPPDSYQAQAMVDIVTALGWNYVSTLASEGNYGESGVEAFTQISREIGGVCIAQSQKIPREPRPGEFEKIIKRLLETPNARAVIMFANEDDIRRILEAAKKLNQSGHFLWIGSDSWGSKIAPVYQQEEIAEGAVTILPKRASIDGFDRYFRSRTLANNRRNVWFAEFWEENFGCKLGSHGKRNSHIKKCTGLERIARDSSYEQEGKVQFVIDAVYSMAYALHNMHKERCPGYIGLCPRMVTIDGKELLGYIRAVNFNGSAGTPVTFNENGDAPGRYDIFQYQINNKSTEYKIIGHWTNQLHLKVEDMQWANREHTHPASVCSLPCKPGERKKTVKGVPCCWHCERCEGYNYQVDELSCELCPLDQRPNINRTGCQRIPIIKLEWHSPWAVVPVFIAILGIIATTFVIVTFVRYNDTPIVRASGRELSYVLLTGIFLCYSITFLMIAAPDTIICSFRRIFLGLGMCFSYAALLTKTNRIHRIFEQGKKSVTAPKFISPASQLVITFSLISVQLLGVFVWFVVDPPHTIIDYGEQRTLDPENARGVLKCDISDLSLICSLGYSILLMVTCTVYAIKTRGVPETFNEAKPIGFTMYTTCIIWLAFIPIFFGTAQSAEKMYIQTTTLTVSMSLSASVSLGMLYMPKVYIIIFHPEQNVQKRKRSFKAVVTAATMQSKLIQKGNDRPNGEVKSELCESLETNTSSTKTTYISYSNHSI

| Structure (SMILES) | z-score |
| --- | --- |
| CCOC(=O)c1cc(-c2ccc(OC)cc2)nc2c1c(C)nn2CCC#N | -0.93 |
| CCn1cc(CNC(=O)CCSc2nc(-c3ccco3)cc(C(F)(F)F)n2)cn1 | -0.23 |
| CC(=O)N(Cc1ccc(F)cc1)C1=C(NCc2ccccc2)C(=O)c2ccccc2C1=O | 2.03 |
| NC(=O)SCC(=O)Nc1ccc(Cl)cc1 | 5.18 (active) |
| Cc1ccc(NCCC(=O)c2ccc(Cl)cc2)cc1 | -0.27 |
| COc1ccccc1/C=C/C=N/N1CCN(Cc2cccc3ccccc23)CC1 | -0.494 |
| CCOCC(=O)Nc1nnc(C)s1 | 1.02 |
| CC(c1ccccc1)n1c(-c2ccncc2)n[nH]c1=S (stereo not drawn) | 0.000563 |
| O=c1cc(O)c2sc3nc(-c4ccccc4)cc(C(F)(F)F)c3c2[nH]1 | -1.89 |
| O=C1CCC([N+](=O)[O-])C(c2ccc(Cl)cc2Cl)N1 (stereo not drawn) | -0.219 |
| O=S(=O)(Nc1ccc(N2CCOCC2)cc1)c1ccc(Cl)s1 | -0.104 |
| CC1CCN(c2cc(N)c(Cl)cc2[N+](=O)[O-])CC1 | -0.475 |
| CC(=N\Nc1ccc(Cl)cc1)/C(=N/O)C(=O)Nc1ccccc1 | 0.0464 |
| Cc1nn(C)c(C)c1CN(C)C(=O)c1cc2n(n1)C(C(F)(F)F)CC(c1cccs1)N2 (stereo not drawn) | 0.0534 |
| O=C(Nc1ccccc1)c1sc(Cl)nc1-c1ccccc1 | -0.405 |
| CCC1(c2ccc(Cl)cc2)NC(=S)N(c2ccccc2)N1 (stereo not drawn) | 4.78 (active) |
| Nc1nonc1C(=O)NCCNCc1ccccc1OCc1ccccc1F | 1.61 |
| O=C(CSc1nc2ccccc2n1CC(=O)N1CCCC1)Nc1nccs1 | 0.452 |
| CN1CCN(CCCNC(=O)c2ccc(CSCc3cccc(Cl)c3)o2)CC1 | 1.35 |
| COc1ccc(CNC(=O)COC(=O)c2cc(-c3ccc(Cl)s3)nc3ccccc23)cc1 | -0.432 |
| COC(=O)CSc1nc2nc(C)cc(C)n2n1 | -0.251 |
| O=C(CSc1ncnc2sc3c(c12)CCCCC3)NCc1ccco1 | 1.08 |
| O=C(NC(=S)Nc1ccc(CN2CCOCC2)cc1)c1cccc([N+](=O)[O-])c1 | 2.19 |
| CC1Oc2ccccc2C=C1/C=N/NC(=O)c1ccccc1O (stereo not drawn) | 0.0521 |
| O=C(NNC(=O)c1ccc(Cl)cc1Cl)c1ccncc1 | 0.97 |

| Structure (SMILES) | z-score |
| --- | --- |
| O=c1cc(-c2cccs2)oc2ccc(Cl)cc12 | -0.565 |
| COc1ccccc1OCCOc1ccc(C(=O)c2ccccc2)cc1 | 1.04 |
| Cc1ccccc1C(=O)NC(=S)NCCc1ccccc1 | 6.68 (active) |
| COc1ccc(N(CC(=O)NCc2ccc3c(c2)OCO3)S(=O)(=O)c2c(C)nn(C)c2C)cc1 | -0.575 |
| CN(C(=O)Nc1ccc(S(=O)(=O)N(C)C)cc1)C1CCCCC1 | -0.0267 |
| CCOC(=O)c1cnc(SCC(=O)Nc2cc(OC)cc(OC)c2)nc1N | 0.341 |
| C=CCNC(=O)c1ccc(-c2nc(-c3ccc(Cl)c(Cl)c3)cs2)cc1 | -0.148 |
| CCc1cc(C(=O)NCCN(C)C)cs1 | 0.168 |
| Cc1cc2nc(C)n(CCCNC(=O)Nc3cccc4ccccc34)c2cc1C | -0.0533 |
| c1ccc(C(c2ccccc2)N2CCN(c3nc4ccccc4n4cnnc34)CC2)cc1 | -0.222 |
| CCOC(=O)c1c(NC(=S)Nc2ccc(F)cc2)sc2c1CCC2 | -0.154 |
| Cc1ccc(-c2noc(CCC(=O)NCCN3CCOCC3)n2)cc1 | -0.472 |
| COCCCNCCCOc1ccc(C)cc1Br | -0.00352 |
| CCn1c(SCC(=O)NC2CCCCC2C)nnc1-c1ccc(OC)cc1 (stereo not drawn) | 0.074 |
| CC1CCCC(C)N1c1nnc(NC(=O)c2cc(-c3ccc(Br)cc3)on2)s1 (stereo not drawn) | 2.04 |
| CC(C)c1ccc(Oc2cccc(C(=O)/C(C#N)=C/N(C)C)c2)cc1 | -0.286 |
| Oc1c(C=Nc2cccnc2)sc2ccccc12 | -0.313 |
| O=C(NC(=S)Nc1ccccn1)c1cc(-c2ccccc2)nc2ccccc12 | 3.22 (active) |
| Nc1cc2c(cc1C(=O)c1ccccc1)OCCO2 | 0.199 |
| CCOC(=O)C1=C(C)Nc2nc3ccccc3n2C1c1ccccc1 (stereo not drawn) | 0.0404 |
| CC1Cc2cc(/C(O)=C3/C(=O)C(=O)N(CCCn4ccnc4)C3c3ccco3)ccc2O1 (stereo not drawn) | -0.193 |
| Cc1sc(NC(=O)c2ccco2)c(CN2CCN(c3ccccc3)CC2)c1C | -0.213 |
| CSc1nc2ccc(NC(=O)c3nn(C(C)C)c(=O)c4ccccc34)cc2s1 | -0.391 |
| CCOC(=O)C1=NNC(C(=O)c2ccc(C)cc2)C1c1ccc(C)cc1 (stereo not drawn) | -0.512 |
| Cc1cc(C)cc(C(=O)OCC(=O)Nc2cccc(S(=O)(=O)NC3=NCCCCC3)c2)c1 | 0.0544 |

| Structure (SMILES) | z-score |
| --- | --- |
| CC(C)COc1ccc(Cc2cnc(N)nc2N)cc1 | 7.02 (active) |
| Cc1cccc(-c2n[nH]c(=S)n2/N=C/c2ccc(C)o2)c1 | 0.433 |
| CCNC(=S)NNC(=O)c1csc2c1CCCC2 | -0.209 |
| Cc1nn(C)c(C)c1/C=C1/SC(=S)NC1=O | 0.492 |
| O=c1[nH]c(-c2cccnc2)nc2ccccc12 | -0.073 |
| O=C(CCCn1c(=S)[nH]c2ccccc2c1=O)NC1CCCCC1 | 0.0447 |
| CC(=O)c1cn(CC(=O)NCc2cccnc2)c2ccccc12 | 0.276 |
| CCOC(=O)c1cncc(C(=O)O)c1 | 1.8 |
| CCOCCCn1c(=N)c(C(N)=S)cc2c(=O)n3cccc(C)c3nc21 | 2 |
| COc1ccc(-c2nnc(-c3cccs3)o2)cc1OC | -0.0864 |
| O=C(Nc1nnc(-c2ccco2)o1)c1cccc2ccccc12 | 0.259 |
| S=c1[nH]nc(C2CCCCC2)n1/N=C/c1cccs1 | 2.48 |
| COc1ccc(CCN2C(=O)C(O)=C(C(C)=O)C2c2ccccc2OC)cc1OC (stereo not drawn) | -0.511 |
| CCCC(=O)Nc1ccc(Cl)c(NC(=O)C(C)(C)C)c1 | -0.219 |
| CCOC(=O)C(C)Sc1nnc(-c2c[nH]c3ccccc23)n1C (stereo not drawn) | 4.19 (active) |
| O=C(C1CCCO1)N1N=C(c2ccc(Br)cc2)CC1c1ccco1 (stereo not drawn) | -0.195 |
| Nc1cc(=O)[nH]c(=O)n1Cc1ccco1 | 0.299 |
| COc1ccc(-c2noc(-c3ccc(Cl)cc3[N+](=O)[O-])n2)cc1OC | -0.0457 |
| O=C(Nc1ccc(Cl)cc1)C1CCCN(S(=O)(=O)c2cnc[nH]2)C1 (stereo not drawn) | 0.605 |
| CCn1c(-c2csc3ccccc23)n[nH]c1=S | -0.273 |
| O=C(NNc1ncc(C(F)(F)F)cc1Cl)c1c(Cl)cccc1Cl | 0.951 |
| Cc1ccccc1NC(=S)NC(=O)c1cc(-c2ccccc2)nc2ccccc12 | 7.41 (active) |
| Cc1ccc(C)c(NC(=S)NNC(=O)c2ccc(Br)o2)c1 | 0.537 |
| COc1cc(NC(=O)CN(C)S(=O)(=O)c2ccc3c(c2)CCC(=O)N3)cc(OC)c1 | -0.176 |
| CCN(/N=C/c1cccs1)c1cc(=O)n(C)c(=O)[nH]1 | -0.0804 |

| Structure (SMILES) | z-score |
| --- | --- |
| C=C(C)CNC(=S)N/N=C(\C)c1ccc(OC)cc1 | -1.56 |
| CN1CC(=O)N(CC(=O)NCc2ccc3c(c2)OCO3)C1=O | -0.14 |
| Cc1cc(C)cc(NS(=O)(=O)c2ccc(NC(=S)NC(=O)c3cccs3)cc2)c1 | 0.901 |
| NC(=S)N=Nc1c(O)n(Cc2ccc(Br)cc2)c2ccccc12 | -0.0836 |
| CSc1nc(C)cc(OCC(=O)N2CCOCC2)n1 | 0.387 |
| CC(OC(=O)CCc1nc2ccccc2c(=O)[nH]1)C(=O)NC1CCCC1 (stereo not drawn) | -0.356 |
| CCCOc1ccc(C(C(=O)OCCN(CC)CC)c2ccccc2)cc1 (stereo not drawn) | 2.43 |
| COc1cccc(NC(=O)CCSc2ccc3ccccc3n2)c1 | -0.0656 |
| CC1CC(C)CN(C(=O)c2cc(-c3ccccn3)nc3ccccc23)C1 (stereo not drawn) | -1.27 |
| CC(c1ccc(F)cc1)n1c(-c2ccc3ccccc3n2)n[nH]c1=S (stereo not drawn) | 6.84 (active) |
| CCCCNS(=O)(=O)c1ccc(S(=O)(=O)NCc2ccncc2)cc1 | 2.5 |
| CC(c1ccccc1)N1C(=O)c2ccc(C(=O)NCc3ccco3)cc2C1=O (stereo not drawn) | -0.54 |
| COCC(=O)Nc1cccc2ccccc12 | 0.3 |
| COc1ccc(C2c3ccc4ccccc4c3Oc3ncn(Cc4ccco4)c(=N)c32)cc1OC (stereo not drawn) | 0.46 |
| c1ccc(-c2noc(CSc3nnnn3-c3ccccc3)n2)cc1 | 2.18 |
| CCCCN(Cc1ccccc1)S(=O)(=O)c1cc(Br)cc2c1N(C(C)=O)C(C)C2 (stereo not drawn) | 2.82 |
| CC1CCN(S(=O)(=O)c2ccc(NC(=O)CN3CCN(C)CC3)cc2)CC1 | 0.193 |
| CC(=O)N=C1SC2CS(=O)(=O)CC2N1c1ccc(-c2nc3ccc(C)cc3s2)cc1 (stereo not drawn) | 0.0589 |
| COC(=O)c1ccc(NS(=O)(=O)c2ccc(OC)cc2)cc1 | 0.37 |
| Cc1ccc(S(=O)(=O)CCc2nc3ccccc3s2)cc1C | -0.169 |
| COc1ccc(NC(=O)Nc2cc(C)ccc2F)cc1 | 0.0419 |
| O=C(NCc1ccc(Cl)cc1)C1C2C=CC3(CN(Cc4cccnc4)C(=O)C13)O2 (stereo not drawn) | 0.82 |
| COc1ccc(/C=C(\C#N)C(=O)Nc2cccnc2)cc1 | -0.0907 |
| COc1ccc(/C=N/Nc2snc(SC)c2C#N)cc1OC | 0.407 |
| CC(=O)Nc1ccccc1OCC(=O)c1ccc2c(c1)OCO2 | 2.07 |

| Structure (SMILES) | z-score |
| --- | --- |
| O=C(Cn1cc2c(n1)CCCCC2)Nc1c(F)c(F)cc(F)c1F | 0.762 |
| CCOC(=O)N1CCC(N(C(=O)Nc2ccc(Cl)c(Cl)c2)C(C)CC)CC1 (stereo not drawn) | -0.099 |
| CCCn1nc2cc(C(=O)NCCc3ccc(C)cc3)ccc2c1OCC | 2.73 |
| Cn1c(-c2ccc(-c3ccccc3)cc2)c[nH]c1=S | 4.21 (active) |
| Oc1ccc(-c2n[nH]c(=S)n2Cc2ccco2)cc1 | -0.11 |
| O=[N+]([O-])c1ccc(NC(=S)NCCc2ccc(Cl)cc2)cc1 | 0.129 |
| CC(=O)NNC(=O)CC(=O)Nc1nc(C23CC4CC(CC(C4)C2)C3)cs1 | -0.221 |
| c1ccc(CN2CCOCC2)cc1 | 0.378 |
| CCNC(=S)NN(c1ccccc1)c1ccccc1 | 0.837 |
| COc1ccc(-n2c(=O)[nH]cc(C(=O)Nc3ccc(NC(C)=O)cc3)c2=O)cc1 | 9.34 (active) |
| Cc1ccc(C(=O)O)cc1S(=O)(=O)N1CCCC1 | 2.05 |
| O=[N+]([O-])c1cc(Cl)cc(C2=NCCN2)c1 | 0.173 |
| NS(=O)(=O)c1ccc(CCNC(=O)CNC(=O)C2CCCCC2)cc1 | -0.063 |
| C=CCn1c(SCC(=O)Nc2sccc2C(N)=O)nc2ccc(Cl)cc2c1=O | 5.23 (active) |
| S=c1sc2c(N3CCN(Cc4ccccc4)CC3)ncnc2n1-c1ccccc1 | 0.467 |
| Cc1ccc(S(=O)(=O)N2CCCCC2)cc1NC(=O)COC(=O)c1cc[n+]([O-])cc1 | -0.223 |
| COc1ccc(-c2nc(C)ncc2N=Nc2ccccc2)cc1 | -0.33 |
| Cc1ccc([N+](=O)[O-])cc1NC(=S)NC(=O)C(C)(C)C | 0.72 |
| Clc1ccc(-c2cc(-c3nnc4n3CCCCC4)c3ccccc3n2)cc1 | 2.08 |
| Clc1ccc(-n2ncc3c(NCc4ccc5c(c4)OCO5)ncnc32)cc1 | -0.426 |
| CCc1ccc(Nc2nnc(SCn3nnc4ccccc4c3=O)s2)cc1 | -0.292 |
| COCCCn1c(SCC(=O)N2CCc3ccccc32)nnc1-c1ccco1 | -0.129 |
| COc1cc2c(cc1NC(=O)Nc1cccc(C)c1)oc1ccccc12 | 2.68 |
